Assay results as given in PubChem BioAssay (EPA / NIEHS).
Values joined by “and” are separate entries in the source; they are usually repeats but may differ in a detail not shown here. Identical values can stand only once. Where a structure was tested more than once in an assay, its records may differ in their call. Active and inactive are the calls of the source. How the source made its calls: active means hit-call score of the fitted dose curve at least 0.9, where 1 is the maximum; inactive means score below 0.9.

read-out: Monokine induced gamma interferon (MIG), CXCL9 (gene 4283); experiment: BSK_BE3C_MIG: BioMAP Diversity Plus: BE3C Assay for Monokine induced gamma interferon (MIG) Biomarker Activity (AID 2283035); details: primary human bronchial epithelial cells; actives raise or lower the signal
Protocol: BSK_BE3C is a cell-based, multiplexed-readout assay that uses bronchial epithelial cell, a human lung primary cell, with measurements taken at 24 hours after chemical dosing in a 96-well plate.BSK_BE3C_MIG is an assay component measured in the BSK_BE3C assay. It measures MIG antibody related to regulation of gene expression using ELISA technology.Data from the assay component BSK_BE3C_MIG was analyzed into 1 assay endpoint. This assay endpoint, BSK_BE3C_MIG, was analyzed with bidirectional fitting relative to DMSO as the negative control and baseline of activity. Using a type of binding reporter, gain or loss-of-signal activity can be used to understand changes in the signaling as they relate to the gene CXCL9. Furthermore, this assay endpoint can be referred to as a primary readout, because this assay has produced multiple assay endpoints where this one serves a signaling function. To generalize the intended target to other relatable targets, this assay endpoint is annotated to the cytokine intended target family, where the subfamily is chemotactic factor.
The levels of cell surface (or secreted, indicated by the prefix "s") biomarker endpoints were measured by ELISA. Overt cytotoxicity to cells in confluent adherent cultures (all systems other than the BT system) was assessed by measuring total protein levels using sulforhodamine B (SRB) staining in parallel cultures at the time of biomarker measurements, indicated as SRB endpoints. For proliferation assays for adherent cell types, individual cell types are cultured at sub-confluence and relative cell numbers quantified by SRB staining at time points optimized for each system (48 h: 3C and CASM3C systems; 72 h: BT and HDF3CGF systems; 96 h: SAg system). SRB was performed by staining cells with 0.1% SRB after fixation with 10% TCA and reading wells at 560 nm.Viability and proliferation of PBMC (T cells) was quantified by Alamar Blue reduction for the SAg and BT systems. For PBMC viability (referred to as PBMC Cytotoxicity within the assay endpoint names), cells were plated (75,000/well in a 96-well plate) and then chemical samples added for 1 h before addition of activators, SEB and TSST-1 (20 ng/mL final concentration each). Cells were incubated for 90 h. Then, Alamar Blue (20 uL/well) (Invitrogen, Cat DAL1100) was added for 6 h, and the plates were read with a fluorescence microplate reader at 546/580 nm (excitation/emission). For PBMC proliferation, cells were plated and activated as above but incubated for only 16 h prior to addition of Alamar Blue. Plates were read after 6 h.

Row | SMILES | outcome | AC50
1 | CC(C)(CO)CO | inactive | 8.35 µM (active)
2 | CC1=CC(C)C(C=O)C(C)C1 (stereo not given) (tested in a mixture with another compound) | inactive | –
3 | c1ccc2c(c1)-c1ccc3ccc4cccc5cc-2c1c3c45 | inactive | –
4 | COc1ccccc1NC(=O)CC(C)=O | inactive | –
5 | CC(=O)OCC=C(C)CCC=C(C)CCC=C(C)C | inactive | –
6 | COC(=O)c1ccc(C(=O)OC)cc1 | inactive | –
7 | CC1(C)[C@H](C=C(Cl)Cl)[C@H]1C(=O)OCc1cccc(Oc2ccccc2)c1 | inactive | –
8 | C=C(C)C(=O)OCCC(F)(F)C(F)(F)C(F)(F)C(F)(F)C(F)(F)C(F)(F)C(F)(F)C(F)(F)F | inactive | –
9 | CCCCCCCCCCCCS | inactive | –
10 | C=C(C)C(N)=O | inactive | –
11 | CCC(=O)OCC=Cc1ccccc1 | inactive | –
12 | O=S(=O)(O)C(F)(F)C(F)(F)OC(F)(F)C(F)(F)F | inactive | –
13 | CCCCCCCCCC(=O)OCC | inactive | –
14 | CC(C)(C)c1cccc(O)c1 | inactive | –
15 | O=C(O)C(F)(F)C(F)(F)C(F)(F)C(F)(F)C(F)(F)C(F)(F)C(F)(F)C(F)F | inactive | –
16 | CC=CC(=O)C1=C(C)C=CCC1(C)C | inactive | –
17 | Nc1ccc(N)c([N+](=O)[O-])c1 | inactive | –
18 | CC(=O)CCC=C(C)CCC=C(C)C | inactive | –
19 | c1ccc(OCCOc2ccccc2)cc1 | inactive | –
20 | CCn1cc(C(=O)O)c(=O)c2ccc(C)nc21 | inactive | –

Row | SMILES | outcome | AC50
21 | C=C1CC/C=C(\C)CC[C@@H]2[C@@H]1CC2(C)C | inactive | –
22 | CCOC(=O)C=Cc1ccccc1 | inactive | –
23 | CCCCCCCC1CCCC1=O (stereo not given) | inactive | –
24 | O=S1(=O)CC(Cl)(Cl)C(Cl)(Cl)C1 | – | 2.04 µM (active)
25 | C=CC(=O)OCC(CO)(COC(=O)C=C)COC(=O)C=C | – | 2.03 µM (active)
26 | NC(=O)c1c(Cl)cccc1Cl | inactive | –
27 | CC(=O)c1ccc(C)cc1 | inactive | –
28 | OCCN1CCOCC1 | inactive | –
29 | OCC(F)(OC(F)(F)C(F)(OC(F)(F)C(F)(F)C(F)(F)F)C(F)(F)F)C(F)(F)F (stereo not given) | inactive | –
30 | O=C1OC2(c3ccc(O)cc3Oc3cc(O)ccc32)c2ccccc21 | inactive | –
31 | CCCCN(CCO)CCO | inactive | –
32 | CC(C)CCCC(C)(C)O | inactive | –
33 | CC(C)Cc1ccc(C(C)C(=O)O)cc1 (stereo not given) | inactive | –
34 | C#C[C@]1(O)CC[C@H]2[C@@H]3CCc4cc(O)ccc4[C@H]3CC[C@@]21C | inactive | –
35 | CC/C(=C(\c1ccccc1)c1ccc(OCCN(C)C)cc1)c1ccccc1 | – | 12.1 µM (active) and 11.1 µM (active)
36 | CCCCOCCOCCO | inactive | –
37 | O=C(c1ccc(OCCN2CCCCC2)cc1)c1c(-c2ccc(O)cc2)sc2cc(O)ccc12 | – | 37.2 µM (active)
38 | CC(=O)OC(C)(C)C1CC=C(C)CC1 (stereo not given) | inactive | –
39 | O=C(O)C(F)(F)OC(F)(F)C(F)(F)OC(F)(F)C(F)(F)C(F)(F)C(F)(F)F | inactive | –
